Results on nine compounds are retold here after PubChem BioAssay (NCI).

Some test systems named below: SK-MEL-2 melanoma; EKVX NSCLC; SN12C renal; UO-31 renal; TK-10 renal; ACHN renal; A498 renal; CCRF-CEM leukemia; MOLT-4 leukemia; SR leukemia; RPMI-8226 leukemia; OVCAR-8 ovarian; OVCAR-5 ovarian; OVCAR-4 ovarian; SK-OV-3 ovarian; IGROV1 ovarian; OVCAR-3 ovarian; HS 578T breast; NCI/ADR-RES ovarian.
Assay in all cases: NCI-60 one-dose screen, 48 h (100 = growth as untreated, 0 = no growth, -100 = all killed)
Settings in all cases: 10 µM unless noted

About 83,000 compounds went through this panel and 20% of them were active in at least one assay; those are over-represented in the sample as a whole.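 Growth was measured after 48 h exposure to one concentration of compound in 96-well plates. Values under 10 count as active.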 Unmarked numbers belong to inactive results. Calls of active or inactive are those of the source.

For the compound `COc1ccc(OC)c(NCC(=O)n2nc(/C=C\c3ccc(O)c(OC)c3)cc2/C=C\c2ccc(O)c(OC)c2)c1`, the growth in the assay on SK-MEL-2 melanoma is 0.648% (active); with EKVX NSCLC it was 28.7%; in the assay on SN12C renal, 21.5%; in the assay with UO-31 renal it was 5.1% (active); with TK-10 renal, 16.4%; in the assay with ACHN renal, 18.6%. In addition, the growth is 34.1% in the assay with A498 renal; 5.46% (active) in the assay with CCRF-CEM leukemia; 7.73% (active) in the assay with MOLT-4 leukemia; 0.623% (active) in the assay on SR leukemia; -8.66% (active) in the assay on RPMI-8226 leukemia; 7.25% (active) with OVCAR-8 ovarian. In addition, the growth was 25.3% in the assay with OVCAR-5 ovarian; 39.2% in the assay with OVCAR-4 ovarian; -3.5% (active) with SK-OV-3 ovarian; 11.6% in the assay with IGROV1 ovarian; 12% in the assay on OVCAR-3 ovarian; 22.2% in the assay with HS 578T breast. In addition, the growth in the assay with NCI/ADR-RES ovarian was 20.4%.

With `Cc1ccc(-c2cc(-c3nnc(SCC(=O)c4ccccc4)o3)c3ccccc3n2)cc1`, the growth in the assay with SK-MEL-2 melanoma is 90.7%; in the assay on EKVX NSCLC, 83.4%; in the assay with SN12C renal, 101%; with UO-31 renal it was 74.6%; in the assay with TK-10 renal, 61.8%; in the assay with ACHN renal, 93.9%. The growth with A498 renal was 77%; in the assay with CCRF-CEM leukemia, 100%; in the assay with MOLT-4 leukemia it was 95.2%; with SR leukemia it was 77.4%; with RPMI-8226 leukemia, 106%; in the assay with OVCAR-8 ovarian it was 100%. In addition, the growth was 92% in the assay with OVCAR-5 ovarian; 86% in the assay on OVCAR-4 ovarian; 106% in the assay on SK-OV-3 ovarian; 94.1% with IGROV1 ovarian; 97.7% in the assay on OVCAR-3 ovarian; 101% with HS 578T breast. The growth in the assay with NCI/ADR-RES ovarian was 91.9%.

In the case of `O=C1OC(=O)C2C3CC(c4ccccc43)C12` (configuration not stated), the growth with SK-MEL-2 melanoma is 125%; in the assay with EKVX NSCLC, 99.3%; with SN12C renal, 113%; in the assay with UO-31 renal it was 76.2%; with TK-10 renal, 123%; in the assay with ACHN renal, 90.1%. In addition, the growth with A498 renal was 110%; in the assay on CCRF-CEM leukemia, 98.8%; in the assay with MOLT-4 leukemia it was 104%; in the assay on SR leukemia it was 104%; in the assay with RPMI-8226 leukemia it was 99.7%; with OVCAR-8 ovarian, 92.4%. Moreover, the growth with OVCAR-5 ovarian was 85.5%; with OVCAR-4 ovarian, 112%; in the assay with SK-OV-3 ovarian, 95.8%; in the assay with IGROV1 ovarian, 109%; in the assay with OVCAR-3 ovarian, 125%; with NCI/ADR-RES ovarian, 112%.

Take `O=C(c1cc(-c2ccc(Cl)cc2)nc2ccccc12)N1N=C(c2ccccc2)CC1c1cc(-c2ccccc2)nn1-c1ccccc1` (configuration not stated): the growth in the assay on SK-MEL-2 melanoma was 86.4%; in the assay with EKVX NSCLC, 81.1%; with SN12C renal, 85.5%; in the assay on UO-31 renal, 70.4%; with TK-10 renal it was 131%; in the assay with ACHN renal, 73%. For the same compound, the growth is 92.5% in the assay with A498 renal; 65.1% with CCRF-CEM leukemia; 68.7% in the assay on MOLT-4 leukemia; 73.4% with SR leukemia; 86.8% in the assay on RPMI-8226 leukemia; 87.1% with OVCAR-8 ovarian. For the same compound, the growth in the assay with OVCAR-5 ovarian is 89.4%; in the assay on OVCAR-4 ovarian it was 64.3%; with SK-OV-3 ovarian it was 93.8%; with IGROV1 ovarian, 60.8%; in the assay with OVCAR-3 ovarian it was 68.8%; in the assay on HS 578T breast, 89.3%. The growth with NCI/ADR-RES ovarian was 81.5%.

`Nc1nc(Nc2ccc(OCc3cccc(F)c3)cc2)c2c(n1)[nH]c1ccc(O)cc12`: the growth in the assay on SK-MEL-2 melanoma is -63% (active); in the assay with EKVX NSCLC, 10.5%; in the assay on SN12C renal, -69.3% (active); in the assay on UO-31 renal, -93.5% (active); in the assay with TK-10 renal it was -9.4% (active); in the assay with ACHN renal it was -26.8% (active). For the same compound, the growth is 75.9% in the assay on A498 renal; -9.7% (active) in the assay with CCRF-CEM leukemia; -28% (active) in the assay on MOLT-4 leukemia; -48.3% (active) in the assay with SR leukemia; -37.5% (active) with RPMI-8226 leukemia; -61.7% (active) with OVCAR-8 ovarian. Further, the growth in the assay with OVCAR-5 ovarian is 0.474% (active); in the assay with OVCAR-4 ovarian, -62.2% (active); in the assay with SK-OV-3 ovarian it was -1.21% (active); in the assay on IGROV1 ovarian, -21.8% (active); with OVCAR-3 ovarian it was -86.4% (active); in the assay with HS 578T breast it was -21.9% (active). Moreover, the growth in the assay on NCI/ADR-RES ovarian is 32.3%.

With `Cc1cc2c(cc1C)N(C(=O)CCl)CCN2C(=O)CCl`, the growth was -68.1% (active) in the assay with SK-MEL-2 melanoma; -23% (active) in the assay on EKVX NSCLC; -38.4% (active) in the assay with SN12C renal; -81.5% (active) in the assay on UO-31 renal; -96.9% (active) in the assay on TK-10 renal; -81.6% (active) in the assay with ACHN renal. For the same compound, the growth with A498 renal is 85%; with CCRF-CEM leukemia, -28.8% (active); with MOLT-4 leukemia, 1.2% (active); in the assay on SR leukemia it was -13.6% (active); in the assay with RPMI-8226 leukemia it was -41.9% (active); with OVCAR-8 ovarian it was -4.44% (active). Besides, the growth in the assay with OVCAR-5 ovarian is -74.4% (active); with OVCAR-4 ovarian it was -72% (active); in the assay on SK-OV-3 ovarian, 53%; with IGROV1 ovarian, -61.8% (active); in the assay on OVCAR-3 ovarian, -95.8% (active); in the assay with NCI/ADR-RES ovarian, -49.7% (active).

Turning to `OC(COc1ccccc1Cl)CN1CCN(c2ccc(Cl)cc2)CC1` (configuration not stated), the growth is 126% in the assay with SK-MEL-2 melanoma; 106% with EKVX NSCLC; 106% with SN12C renal; 81.7% in the assay with UO-31 renal; 117% in the assay on TK-10 renal; 94.6% in the assay on ACHN renal. Besides, the growth in the assay with A498 renal was 78.6%; in the assay on CCRF-CEM leukemia it was 46%; in the assay on MOLT-4 leukemia, 95.3%; with SR leukemia, 92.3%; with RPMI-8226 leukemia, 86.6%; in the assay on OVCAR-8 ovarian, 104%. The growth with OVCAR-5 ovarian was 81.9%; with OVCAR-4 ovarian it was 91.7%; in the assay with SK-OV-3 ovarian, 114%; in the assay with IGROV1 ovarian, 96%; in the assay with OVCAR-3 ovarian, 106%; with NCI/ADR-RES ovarian it was 115%.

Take `COc1ccc(N)c(S)c1`: the growth in the assay on SK-MEL-2 melanoma is 108%; in the assay on EKVX NSCLC, 91.7%; in the assay on SN12C renal, 94.4%; with UO-31 renal it was 78.9%; in the assay with TK-10 renal, 105%; in the assay on ACHN renal it was 98.2%. In addition, the growth is 112% with A498 renal; 98.2% with CCRF-CEM leukemia; 91% with MOLT-4 leukemia; 103% with SR leukemia; 95.9% in the assay with RPMI-8226 leukemia; 90.6% in the assay on OVCAR-8 ovarian. The growth in the assay on OVCAR-5 ovarian was 104%; with OVCAR-4 ovarian, 96%; in the assay with SK-OV-3 ovarian it was 85%; in the assay on IGROV1 ovarian, 94.9%; in the assay with OVCAR-3 ovarian it was 110%; in the assay with HS 578T breast, 102%. For the same compound, the growth in the assay on NCI/ADR-RES ovarian was 98.4%.

As to `CC/C(=C(\CC)c1ccc(OCCN(CC)CC)cc1)c1ccc(OCCN(CC)CC)cc1`, the growth in the assay with SK-MEL-2 melanoma was -8.16% (active); with EKVX NSCLC it was 38%; in the assay with SN12C renal it was 68.6%; with UO-31 renal it was 24.4%; in the assay with TK-10 renal it was 48.6%; in the assay on ACHN renal it was 42.5%. Moreover, the growth in the assay on A498 renal was 43.4%; with CCRF-CEM leukemia, 38.9%; in the assay with MOLT-4 leukemia it was 42.6%; in the assay on SR leukemia, -8.6% (active); with RPMI-8226 leukemia, 18.3%; with OVCAR-8 ovarian, 53.3%. Besides, the growth in the assay on OVCAR-5 ovarian was 38.7%; in the assay on OVCAR-4 ovarian it was 38.1%; with SK-OV-3 ovarian, 64.2%; in the assay with IGROV1 ovarian, 59.9%; in the assay on OVCAR-3 ovarian it was 45.5%; in the assay with NCI/ADR-RES ovarian it was 57.6%.
